For 20 compounds, max response, outcome and Potency results are on record in PubChem BioAssay (NCATS).

Common to all, as to test: Cytotoxic Profiling of Annotated Libraries Using Quantitative High-Throughput Screening (AID 1296008); further: nearly all actives have a fitted effect of over 60% in size
What all share (settings): Five cell lines viability, CellTiter-Glo ATP luminescence, 48-72 h; max response: stronger effect = lower value

The subject of assay [1] is CRL-7250. A digest of the protocol:
(§1)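 Compounds were pin-transferred onto cells and incubated 48 or 72 hr at 37 degree Celsius, 95% humidity. CellTiter-Glo was added, plates sat 10 min at room temperature, then ATP-coupled luminescence was imaged as the viability read-out.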

The test system of assay [2] is HEK293. Summed up:
as §1

For assay [3], the system named is HaCat. A digest of the protocol: as §1
Assay [4] has as its system KB-3-1. Summed up:
as §1

The subject of assay [5] is NIH3T3. Summed up:
as §1

Results filed as inconclusive are left out. A number with no mark means an inactive call. The source made the active and inactive calls. The call rests on the fitted dose curve; in most records, active means well fitted inhibition curve with a large enough effect; inconclusive means small, poorly fitted or top-dose-only effect; inactive means flat fitted curve, though single readings scatter.
On the % scale 0 is the no-effect control and ±100 the full control effect; potency means the concentration at half of the fitted maximal effect.

Consider `Clc1cc2c(NC3CCCC3)nnc(-c3ccncc3)c2cc1Cl`, for which the max response in assay [1] is -13.3%; in assay [2] it was -9.96%; in assay [3], -55.6%; in assay [4] it was 2.36%; in assay [5], -2.41%.

For the compound `Cc1cccc(Oc2cnc(=O)[nH]c2)c1`, in assay [1], the compound was classed as inactive. Moreover, the max response in assay [2] is 2.27%; in assay [3] it was -9.89%; in assay [4] it was 3.8%; in assay [5], -28.2%.

For the compound `CCC(=O)O[C@H]1C(C)(C)[C@H]([C@@H](O)C(=O)OC)[C@]2(C)C(=O)[C@@]1(O)[C@H]1O[C@]13C1CC(=O)O[C@@H](c4ccoc4)[C@]1(C)CCC32` (stereo not given in full), the max response in assay [1] is 0.287%; in assay [2], -1.59%; in assay [3] it was -11.6%; in assay [4] it was -4.09%; in assay [5], -25.4%.

For the compound `CC[C@H]1OC(=O)[C@H](C)[C@@H](O[C@H]2C[C@@](C)(OC)[C@@H](O)[C@H](C)O2)[C@H](C)[C@@H](O[C@@H]2O[C@H](C)C[C@H](N(C)C)[C@H]2O)[C@](C)(O)C[C@@H](C)C(=O)[C@H](C)[C@H]2OC(=O)O[C@@]21C`, the max response was 0.0016% in assay [1]; -4.98% in assay [2]; -4.77% in assay [3]; 7.84% in assay [4]; 3.61% in assay [5].

Consider `CO[C@H]1O[C@@H]2O[C@]3(C)CC[C@H]4[C@H](C)CC[C@@H]([C@H]1C)[C@@]24OO3`, for which the max response in assay [1] was -2.96%; in assay [3], -0.0315%; in assay [5] it was 4.96%. In addition, in assay [2], the Potency was 10.3 µM (active). In addition, the result in assay [4] was inactive.

As for `O=C(/C=C/c1ccc(O)cc1)N[C@@H](Cc1ccc(O)cc1)C(=O)O`, the max response in assay [1] was -6.91%; in assay [2], -7.32%; in assay [3] it was 1.92%; in assay [4] it was -2.01%; in assay [5], 1.16%.

As to `NC(=O)C(CCC(F)(F)F)N(Cc1ccc(-c2ncon2)cc1F)S(=O)(=O)c1ccc(Cl)cc1` (stereo not given), the max response is -7.08% in assay [1]; -83.5% in assay [2]; -84.6% in assay [3]; -38% in assay [4]; -69% in assay [5].

Take `CC(C)(C)NCCCNC(=O)c1cccc(Br)c1`: the outcome in assay [1] was inactive. For the same compound, the max response was 0.813% in assay [2], 4.1% in assay [3], 6.67% in assay [4] and 3.37% in assay [5].

For the compound `C[C@@H]1C[C@@H](O)[C@@]23CO[C@@H](O)[C@@H]2CCC[C@@H]3[C@@]12C[C@@H](c1ccoc1)OC2=O`, the max response in assay [1] was 0.0668%; in assay [2], -9.22%; in assay [3], -27.9%; in assay [4], 7.75%; in assay [5], 4.21%.

On to `COc1c(C)c(OCC(O)C(C)(C)O)cc2c1COC2=O` (stereo not given), for which the max response in assay [1] was 4.27%; in assay [2] it was -24.2%; in assay [3] it was -8.24%; in assay [5], -1.75%. Also, in assay [4], the call was inactive.

In the case of `CC1CCC2(CO)C(C(=O)O)=CCCC2C1(C)CCc1ccoc1` (stereo not given), the outcome in assay [1] was inactive. Moreover, the max response was -3.01% in assay [2], -11.9% in assay [3], 3.67% in assay [4] and -11.3% in assay [5].

In the case of `CC(=O)O[C@H]1C[C@@](O)(C(C)C)C2[C@@H](OC(=O)c3ccc(O)cc3)C[C@@]3(C)O[C@H]3C[C@]21C` (stereo not given in full), the max response in assay [1] was -0.746%; in assay [2] it was -5.37%; in assay [3], -5.18%; in assay [4], 2.79%; in assay [5], -4.8%.

Regarding `C[C@H]1CC(=O)Nc2cccc(-c3cnn(C(C)(C)C)c3)c2N1`, the max response is -2.99% in assay [1]; 2.23% in assay [2]; 4.21% in assay [3]; -8.91% in assay [4]; -7.27% in assay [5].

Consider `CC(C)O[C@@H]1O[C@H](CO)[C@@H](O)[C@H](O)[C@H]1O`, for which the max response in assay [1] was 1.32%; in assay [2] it was 1.2%; in assay [3] it was 4.48%; in assay [4], 2%; in assay [5], 4.22%.

For the compound `CC1CC(=O)C2=C(CCC3(O)C(O)c4c(O)cccc4C(=O)C23O)C1` (stereo not given), the max response in assay [1] was -7.17%; in assay [2], -13.5%; in assay [3], -7.44%; in assay [4], 6.8%; in assay [5] it was 1.72%.

Turning to `Nc1ncnc2c1ncn2CCNCCCCCO`, the call in assay [1] and in assay [4] was inactive. For the same compound, the max response in assay [2] was 4.45%; in assay [3], -23.1%; in assay [5], -0.352%.

For `C=C1C[C@]23C[C@H]1CC[C@H]2[C@]1(C)CCC[C@@](C)(C(=O)O)[C@H]1[C@@H]3C(=O)O`, the compound was called inactive in assay [1]. Also, the max response is -6% in assay [2], -5.4% in assay [3], 0.882% in assay [4] and 2.88% in assay [5].

Regarding `CC1OC(OC2CCC3(C)C(CCC4(C)C3CC=C3C5CC(C)(C)CCC5(C(=O)OC5OC(CO)C(O)C(O)C5O)CCC34C(=O)O)C2(C)C)C(O)C(O)C1O` (stereo not given), the result in assay [1] was inactive. The max response was -0.856% in assay [2], -11.4% in assay [3], 4.21% in assay [4] and -6.15% in assay [5].

`CC1(C)CCCC2(C)C1CC=C1C(=O)OC(O)C12O` (stereo not given): the max response in assay [1] was -7.54%; in assay [2], -21.2%; in assay [3] it was 3.25%; in assay [4], 3.77%; in assay [5] it was 0.868%.

In the case of `CC12CCC(OC3OC(CO)C(O)C(OC4OC(CO)C(O)C(O)C4O)C3O)CC1CCC1C2CCC2(C)/C(=C3/COC(=O)C3)CCC12O` (stereo not given), the max response in assay [1] is -8.75%; in assay [2] it was -1.14%; in assay [3] it was -0.083%; in assay [4] it was -0.791%; in assay [5], 4.18%.
